KB-3-1 tox: kills parental KB-3-1 adenocarcinoma cells | KB-3-1 viability, CellTiter-Glo ATP luminescence, 72 h | 400,000 compounds, 1.4% hits | Potency, µM (highest dose often 46.1 µM), usual class: cytotoxic; also: % is scaled to controls: 0 for no effect and ±100 for the full control effect; nearly all actives have a fitted effect of over 60% in size
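Parental KB-3-1 adenocarcinoma cells in phenol-red-free DMEM with 10% FBS were pin-treated with compounds at several concentrations, incubated 72 h at 37 °C, and viability read by CellTiter-Glo luminescence; concentration-effect curves were fitted after normalization.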
ELG1 DNA repair: blocks ELG1-dependent DNA repair in HEK293T cells; HEK293T ELG1-luciferase reporter, luminescence, 16 h; DNA damage induced by 5-fluorouridine; AID 504467; 330,000 compounds, 2.3% hits; Potency, µM (top dose mostly 46.1 µM), for inactives: top-dose activity change, negative = inhibition, actives largely listed as inhibitors; also: % is scaled to controls: 0 for no effect and ±100 for the full control effect; nearly all actives have a fitted effect of over 55% in size
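Reporter activity after DNA damage by 5-fluorouridine is monitored. Compound-treated cells incubate 16 hr at 37 °C, then ONE-Glo is added for 30 min before luminescence reading.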
SW480 rereplic: inducers of DNA re-replication in SW480 colon cancer cells | 340,000 compounds, 1.8% hits | SW480 DNA re-replication, Hoechst DNA content imaging, 48 h | AID 624297 | Potency, µM (series often up to 46.1 µM), for the others: top-dose re-replication activation, hits mostly activators; also: % of control where 0% means no effect; nearly all actives have a fitted effect of over 55% in size
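SW480 cells exposed to compounds for 48 hr at 37 C, 5% CO2, then Hoechst-stained 40 min. Nuclear DNA content imaged by fluorescence scanning (405 nm excitation, 500-530 nm emission); re-replication scored as increased high-intensity nuclei.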
KB-V1 MDR tox: KB-V1 MDR subline cytotoxicity. KB-V1 MDR cells viability, CellTiter-Glo, 72 h. Potency, µM (highest dose often 46.1 µM), hits mostly cytotoxic. 400,000 compounds, 3.4% hits. AID 1347076; also: % is scaled to controls: 0 for no effect and ±100 for the full control effect; nearly all actives have a fitted effect of over 60% in size
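Cytotoxicity toward P-gp-expressing KB-V1 cells was determined as loss of CellTiter-Glo luminescence after 72 h at 37 degrees C. Compounds were tested in quantitative HTS format across a concentration range, with curves fitted to normalized data.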
MCF10A rereplic: DNA re-replication induction in MCF 10a cells | MCF 10A DNA re-replication, Hoechst nuclear intensity, 48 h | Potency, µM (doses to about 46.1 µM), inactives show at the top dose activity, positive = re-replication, usual class: activators | 350,000 compounds, 2.9% hits; also: % of control where 0% means no effect; nearly all actives have a fitted effect of over 50% in size
* marks the source's active call; other numbers are inactive results; i = inactive; ? = inconclusive; nt = no result shown; [ ] = remark or other dose. The list is not random: actives were taken first. Their share in the collection is about 8.1%. Calls follow the shape of the dose curve; as a rule, active = well fitted curve in the direction sought with a large enough effect; inconclusive = small, poorly fitted or top-dose-only effect, or another doubt; inactive = no such curve, though single readings can be large; an effect the other way counts as inactive or inconclusive. Potency is read from the fitted curve at half-maximal effect.

SMILES	KB-3-1 tox	ELG1 DNA repair	SW480 rereplic	KB-V1 MDR tox	MCF10A rereplic
COC(=O)c1ccc(CS(=O)(=O)c2ccc(C)cc2)cc1	i	-7%	0%	?	6%
Cc1cccc(N2CCN(C(=O)c3ccc(CNc4c(N5CCC(C)CC5)c(=O)c4=O)cc3)CC2C)c1 (stereo not given)	?	?	?	?	9%
CCn1c(Sc2ccc([N+](=O)[O-])cn2)nnc1-c1ccco1	21µM*	-9%	8%	?	6.5µM*
Cc1c(-c2nc(N)nc(Nc3ccccc3F)n2)oc2ccccc12	i	?	?	16µM*	18%
Cc1ccc(S(=O)(=O)NN2C(=O)/C(=C/c3ccccn3)SC2=S)cc1	i	-2%	-3%	?	10%
O=C1CC(c2ccccc2)=Nc2ccc(Br)cc2N1	?	-8%	?	15µM*	4%
CCc1ccc(C(=O)NNc2ccc(F)cc2)cc1	?	7%	?	i	?
Cc1[nH]c2ccccc2c(=O)c1CNCc1ccccc1	i	nt	nt	i	nt
Cc1c(C(=O)OC2CCCCC2)[nH]c2c1C(=O)CC(c1ccccc1Cl)C2 (stereo not given)	4.1µM*	nt	nt	?	nt
CCN(c1ccccc1)S(=O)(=O)c1cccc(C(=O)NCc2ccncc2)c1	i	-10%	-23%	i	12%
COc1cccc(N2CCN(c3c(C#N)c(C(F)(F)F)nn3C)CC2)c1	i	15µM*	-1%	13µM*	-7%
COc1cc(C(C)=O)ccc1OCC(O)CN1CCN(c2ccccn2)CC1 (stereo not given)	i	-5%	0%	i	12%
C=CCn1cc(C(=O)NCC2CCCO2)c(=O)c2cc(S(=O)(=O)N3CCCCCC3)ccc21 (stereo not given)	i	10µM*	0%	?	0%
COc1ccc(C(C)=O)cc1CSc1nnc(Nc2ccccc2)s1	?	15µM*	1%	8.2µM*	5%
Cc1ccc(OCC(=O)N/N=C/c2cc([N+](=O)[O-])ccc2N2CCCCC2)cc1	i	-10%	-3%	i	13%
CC(C)(C)C(=O)OCc1nc(-c2ccc3c(c2)OCCO3)cs1	i	?	4%	i	-3%
Cc1nc2c(C)cccn2c(=O)c1NC(=O)c1ccco1	i	15%	-1%	i	2%
COc1cc(CNCCc2ccccc2)cc(Cl)c1OCc1ccccc1	?	-21%	?	18µM*	23µM*
O=C(CCCCC(=O)NN=Cc1ccccc1O)NN=Cc1ccccc1O	?	nt	1.5µM*	i	?
COc1ccc(NS(=O)(=O)c2cc(NC(=O)[C@@H](NC(=O)c3ccccc3)C(C)C)ccc2C)cc1	8.2µM*	?	?	?	18µM*
Cc1ccc(NS(=O)(=O)c2ccc(C)c(NC(=O)COc3ccccc3)c2)c(C)c1	i	?	-6%	21µM*	1%
CCN(CC)S(=O)(=O)c1cccc(NC(=O)CNc2cccc(S(=O)(=O)N3CCOCC3)c2)c1	1.3µM*	?	6%	21µM*	15%
OC(COCc1ccccc1)Cn1cnc2ccccc21 (stereo not given)	i	-1%	-15%	16µM*	0%
CC(=O)N=c1c(C#N)cc2c(=O)n3ccccc3nc2n1Cc1ccccc1	i	5%	5.8µM*	i	8.2µM*
CCn1c(CN2CCCCC2)nc2cc(S(=O)(=O)N3CCCCC3)ccc21	i	-2%	14%	i	?
SMILES	KB-3-1 tox	ELG1 DNA repair	SW480 rereplic	KB-V1 MDR tox	MCF10A rereplic
CCn1cc([N+](=O)[O-])c(C(=O)Nc2ccn(C34CC5CC(CC(C5)C3)C4)n2)n1	i	8%	0%	i	16%
O=C(Nc1ccccc1-c1nnc(SCc2ccccc2Cl)o1)c1ccccc1	i	-1%	4%	15µM*	?
Cc1ccc(OCC(=O)Nc2ccc(N3CCCC3)cc2)cc1C	i	?	0%	i	1%
COc1ccc(NC(=O)c2nnn(Cc3cccc(F)c3)c2N)c(OC)c1	6.5µM*	12%	7%	i	?
Cc1cc(C)c(NC(=O)c2ccc(S(=O)(=O)N(C)C)cc2)c(C)n1	i	1%	?	i	18µM*
C=CCn1c(SCc2c(C)noc2C)nc2ccccc2c1=O	?	24%	0.65µM*	?	7.3µM*
COC(=O)c1cc(NC(=O)C(C)c2ccc(CC(C)C)cc2)ccc1O (stereo not given)	i	?	?	i	15µM*
Clc1ccc(OCc2cn3cccnc3n2)c2ncccc12	i	?	-8%	i	-2%
O=C(Nc1ccc(Cl)c(Cl)c1)Nc1cc(C(=O)NC2CC2)ccc1Cl	nt	26µM*	nt	nt	nt
COc1cc(-c2c(NC(=O)c3ccco3)oc3ccccc3c2=O)cc(OC)c1OC	i	11%	0%	i	-1%
O=C(COc1ccc2ccccc2c1)Nc1cccc(C(=O)Nc2ccccc2C(=O)O)c1	i	?	nt	i	25%
CC(C)Cc1ccc(C(C)C(N)=NCCc2ccccc2)cc1 (stereo not given)	?	?	6.5µM*	?	?
CC(C)(C)NC(=O)NC(=O)CN1CCCCCCC1	?	14%	3%	i	9%[9.22 µM]
CC(C)(C)OC(=O)[C@H](Cc1ccccc1)NC(=O)c1[nH]cnc1C(=O)N[C@@H](Cc1ccccc1)C(=O)OCc1ccccc1	?	-12%	-11%[9.22 µM]	?	-29%
COc1cc(/C=N/Nc2ccc(S(N)(=O)=O)cc2[N+](=O)[O-])cc(OC)c1O	i	9.2µM*	-21%	i	-1%
NS(=O)(=O)c1ccc(NC(=O)CSc2n[nH]c(=O)n2Cc2ccccc2)cc1	i	8%	-1%	i	-4%
CCN1CCN(Cc2c(O)ccc3c2O/C(=C\C=C\c2ccccc2)C3=O)CC1	16µM*	?	?	?	?
CCOc1ccc(N=Cc2c(O)c3ccccc3oc2=O)cc1	i	?	0%	i	9%
O=C(CN1C(=O)CCC1=O)Nc1nc(-c2ccc3ccccc3c2)cs1	i	?	-38%	i	1.5µM*
COc1ccc(N=C2NC(=O)/C(=C/c3ccco3)S2)cc1	i	?	7.3µM*	i	?
Cc1nn(-c2ccccc2)c(NC(=O)c2cccs2)c(-c2ccccc2Cl)c1=O	i	3%	?	i	1%
O=C(Nc1ccc(Cl)cn1)c1ccc(COc2ccccc2Br)o1	i	?	-10%	?	?
O=C(O)CCCN1C(=O)/C(=C\c2ccc(-c3nc4ccccc4s3)o2)SC1=S	i	?	23µM*	i	?
CC(CN1CCCC1)OC(=O)c1ccc(Br)cc1 (stereo not given)	i	12%	-4%	i	5%
